Reference: paper PMC4336329 (PLoS ONE, 2015)
In all, about 310,000 compounds went through this assay and about 2,200 (0.71%) showed an effect of 50% or more. Effects have a minus sign here. This excerpt belongs to a sample that is enriched for strong results.

target: human ether-à-go-go-related gene (hERG) potassium channel (human, UniProt Q12809); test: primary screen, population patch clamp on CHO cells stably expressing hERG; higher = less effect of the substance
Sequence (Q12809 whole entry, looked up): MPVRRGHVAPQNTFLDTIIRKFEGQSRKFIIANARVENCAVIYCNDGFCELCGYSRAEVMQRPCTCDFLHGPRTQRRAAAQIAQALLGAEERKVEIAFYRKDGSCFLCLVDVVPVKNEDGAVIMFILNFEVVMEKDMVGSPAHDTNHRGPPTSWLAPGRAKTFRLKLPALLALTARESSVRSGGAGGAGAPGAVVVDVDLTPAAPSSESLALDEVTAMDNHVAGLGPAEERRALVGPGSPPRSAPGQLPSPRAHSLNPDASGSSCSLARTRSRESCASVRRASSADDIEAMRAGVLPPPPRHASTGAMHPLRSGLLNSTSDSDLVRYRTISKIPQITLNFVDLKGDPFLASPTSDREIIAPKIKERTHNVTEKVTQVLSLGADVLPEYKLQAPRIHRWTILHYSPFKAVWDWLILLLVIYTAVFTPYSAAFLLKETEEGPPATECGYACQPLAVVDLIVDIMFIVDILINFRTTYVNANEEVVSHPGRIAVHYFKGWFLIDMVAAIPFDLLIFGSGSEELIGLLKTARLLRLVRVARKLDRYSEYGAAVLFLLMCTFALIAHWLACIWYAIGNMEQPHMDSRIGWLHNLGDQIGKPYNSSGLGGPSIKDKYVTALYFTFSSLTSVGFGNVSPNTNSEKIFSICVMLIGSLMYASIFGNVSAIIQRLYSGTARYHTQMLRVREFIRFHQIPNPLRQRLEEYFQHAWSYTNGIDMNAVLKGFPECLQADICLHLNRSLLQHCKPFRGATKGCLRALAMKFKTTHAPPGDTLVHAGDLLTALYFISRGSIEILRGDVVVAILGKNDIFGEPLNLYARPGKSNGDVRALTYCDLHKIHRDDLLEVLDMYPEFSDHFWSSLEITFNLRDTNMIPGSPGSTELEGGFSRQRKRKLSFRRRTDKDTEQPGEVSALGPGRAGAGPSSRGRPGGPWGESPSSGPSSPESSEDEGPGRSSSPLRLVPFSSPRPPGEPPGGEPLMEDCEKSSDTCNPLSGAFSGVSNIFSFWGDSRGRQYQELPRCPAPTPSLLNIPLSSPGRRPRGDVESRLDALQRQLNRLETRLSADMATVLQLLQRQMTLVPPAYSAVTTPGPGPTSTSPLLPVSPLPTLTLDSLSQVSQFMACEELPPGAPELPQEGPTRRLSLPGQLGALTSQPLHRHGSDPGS

SMILES | hERG current change (%, negative = inhibition) at 1uM [%]
CCc1ccc(CN2CCN(Cc3ccc(SC)cc3)CC2)cc1.O=C(O)C(=O)O | -27.1
COc1ccc(NC(=O)CN2CCN(CC(=O)Nc3ccccc3F)CC2)c(OC)c1 | -19.6
Cc1nc(NCCN2CCOCC2)c2oc3ccccc3c2n1.Cl | -8.71
COc1ccccc1C(=O)Nn1c(C2CCC2)nc2ccccc2c1=O | 4.52
CC(C)(C)NCc1cc2ccccc2[nH]c1=O | 8.1
COC(=O)c1cc2c(=O)n3ccccc3nc2n(Cc2cccnc2)c1=N | -51.5
Cl.O=C(CCCN1CCC(O)(c2cccc(C(F)(F)F)c2)CC1)c1ccc(F)cc1 | -80.9
CCOC(=O)C1CCCCN1Cc1cc(Cl)ccc1O (stereo not shown) | 4.99
CCOc1cc(/C=N/NC(=O)c2cccnc2)ccc1O | 7.47
COc1ccc(C(=O)C2CCCN(Cc3cccn3-c3ccc(Cl)cn3)C2)c(OC)c1 (stereo not shown) | -45.8
Cc1cccn2c(=O)c3cc(C(=O)NCC4CCCO4)c(=N)n(Cc4cccnc4)c3nc12 (stereo not shown) | -96.3
CCOC(=O)c1cc2c(=O)n3ccccc3nc2n(CC2CCCO2)c1=NC(C)=O (stereo not shown) | 16.6
Cc1ccc(-n2c(SCC(=O)NCC3CCCO3)nc3c(c2=O)SCC3)cc1 (stereo not shown) | 2.53
Cc1occc1-c1nnc(SCC(=O)NCc2cccs2)n1-c1ccc(F)cc1 | -14
Cc1ccc2c(c1)N(C(=O)CCC(=O)NCCCN1CCN(C)CC1)CCO2 | 7.21
CC1(C)Cc2c(C#N)c(SCC(=O)c3ccccc3)nc(N3CCOCC3)c2CS1 | 13
COCc1[nH]nc2c1C(c1ccc(OC)c(OC)c1)C(C#N)=C(N)O2 (stereo not shown) | 10.6
Cc1cc2nc(C3CCN(Cc4nnnn4Cc4ccccc4)CC3)[nH]c2cc1C | -50.7
CCSc1ccccc1C(=O)N1CCN(c2ccc([N+](=O)[O-])cc2)CC1 | -41
COC(=O)C1=C(C)Nc2nc3ccccc3n2C1c1ccccc1F (stereo not shown) | 8.31
CCN(C(=O)CSc1nc(-c2cccs2)nc2ccccc12)C1CCS(=O)(=O)C1 (stereo not shown) | -78.4

SMILES | hERG current change (%, negative = inhibition) at 1uM [%]
CC[C@@]12C(=O)N(c3cccc(Br)c3)C(=O)N1[C@H](c1ccc(Cl)cc1)[C@@H]1C(=O)N(C3CCCCC3)C(=O)[C@@H]12 | 6.83
O=C(CCn1c(=O)[nH]c2ccccc2c1=O)NCCCN1CCN(c2cccc(Cl)c2)CC1 | -30
COC(=O)c1c(NC(=O)CSc2ncn[nH]2)sc(C)c1C | 11.2
CCNC(=S)N1CCN(c2ccc([N+](=O)[O-])cc2)CC1 | -50.5
Cc1cccc(C)c1NC(=O)CCCSc1nnc(N)s1 | 8.09
COc1ccccc1CCNC(=O)c1ccc(OC)c(OC2CCN(C(C)C)CC2)c1 | -4.22
CCc1ccc(CNC(=O)CCCC(=O)n2nc(C)c3ccccc32)cc1 | 16.1
CCc1ccccc1NC(=O)CN1CCN(CC(=O)Nc2ccc(-c3ccccc3)cc2)CC1 | -7.45
O=C(CSc1ccccc1)N1CCCC(N2CCN(c3ccc(F)cc3)CC2)C1 (stereo not shown) | -56
Clc1ccc2[nH]c3c(NCC4CCCO4)ncnc3c2c1 (stereo not shown) | -3.05
Cc1nn(Cc2ccccc2)c(C)c1NC(=O)CSc1nc2c(c(C(F)(F)F)n1)CCc1ccccc1-2 | 2.11
Cc1cc(-c2nn(-c3ccccc3F)cc2CN2CCN(c3ccccn3)CC2)c(C)s1 | 10.2
OCCC1CN(CCCc2ccccc2)CCN1CCc1ccccc1 (stereo not shown) | -32.3
COc1ccc(OC)c(N/C(N)=N/c2nc(C)cc(C)n2)c1 | -26.5
O=C(Nc1cccc(Cl)c1)NC1CCS(=O)(=O)C1 (stereo not shown) | 12.9
COc1ccccc1S(=O)(=O)Cc1ccc(C(=O)NCCN2CCCCCC2)o1 | 9.15
Cc1cccc(-n2nc([N+](=O)[O-])c(=NC3CCN(Cc4ccccc4)CC3)n2O)c1 | -55.4
CCOC(=O)c1ccc2c(c1)n(CC)c(C)[n+]2CC.[I-] | 1.24
O=C(Nc1ccc(C(F)(F)F)cc1)c1csc(-c2ccncc2)n1 | -2.94
CCOC(=O)C1=C[C@]2(CC)CCCN3CCc4c(n1c1ccccc41)[C@@H]32 | -95.5
Cc1ccc(S(=O)(=O)N2CCC(=O)N(CCOCc3cccc(F)c3)CC2)cc1 | 7.15

SMILES | hERG current change (%, negative = inhibition) at 1uM [%]
O=C(Nc1ccc(OC(F)(F)F)cc1)C1CCCN(S(=O)(=O)c2cccnc2)C1 (stereo not shown) | -4.09
Cc1cc(NC(=O)c2cc3cccc([N+](=O)[O-])c3[nH]2)ccc1F | 11.5
O=c1c2ccccc2nc2n1CC/C2=C\N1CCN(c2ccc([N+](=O)[O-])cc2)CC1 | -62.1
Cc1cc(CN2CCC(n3nccc3NC(=O)c3ccccc3Cl)CC2)cc(C)c1O | -64.4
O=[N+]([O-])c1ccc(NC(=S)N2CCN(c3ccc(F)cc3)CC2)cc1 | 13
CSc1nc(SCC(=O)NCc2ccco2)c2c3c(sc2n1)CN(C)CC3 | 4.1
CCNC(=O)c1cc2c(=O)n3cccc(C)c3nc2n(Cc2ccc(C)cc2)c1=N | -97.1
CCN(CC)CCOC(=O)C(Cc1ccco1)Cc1cccc2ccccc12.O=C(O)C(=O)O (stereo not shown) | -62.8
O=C(COc1ccccc1)Nc1c(C(=O)N2CCC(N3CCCCC3)CC2)oc2ccccc12 | -9.1
COc1ccccc1NC(CC(=O)c1ccccc1)C(=O)OCC(=O)c1ccc(F)cc1 (stereo not shown) | -11.1
COc1ccc(NC(=O)COc2cccnc2[N+](=O)[O-])cc1OC | 15.8
C/C(Cl)=C/Cn1c(SC(C)C)nc2c1c(=O)[nH]c(=O)n2C | 6.96
O=[N+]([O-])c1cc([N+](=O)[O-])c(Oc2cc(Cl)cc(Cl)c2)cc1NN1CCCCC1 | 11.6
Cc1ccc2c(c1)N(C(=O)CCC(=O)NCCCN1CCOCC1)CC(C)O2 (stereo not shown) | -1.87
O=C(NC1CCN(Cc2ccccc2)CC1)C1CCN(c2nnc(-n3cccc3)s2)CC1 | -28.2
Cc1ccc2[nH]c(=O)c(CN(Cc3nnnn3Cc3ccccc3)C3CCCC3)cc2c1 | 11.9
CC1CCc2c(sc3c2C2=NS(=O)(=O)CCN2C=N3)C1 (stereo not shown) | 15
CCN(CC)c1ccc(CN2CCC(C(=O)NCc3ccc(C)cc3)CC2)cc1.O=C(O)C(=O)O | -13.2
Cc1cc(C)nc(SCC(=O)N(C)CC(=O)Nc2c(Cl)cccc2Cl)n1 | 7.52
